# According to the supplement of paper PMC6555819:
# What was measured:
# Assay in all cases: PBM binding z-score (relative to random genomic background probes); higher = stronger binding; sequences stand for … in GC…GCGATTGACAGCGTAGAATGAAGG
# [1] = tested on: FXR:RXRa (NR concentration 270 nM, RXRa partner concentration 90 nM)
# In short: (§1)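 Custom Agilent 4×180K protein-binding microarrays carried double-stranded probes. Their 34-nt variable regions held direct-repeat seeds, single-nucleotide variants, half-site ablations and random human genomic background sequences. Arrays were incubated 1 h with ligand-free nuclear receptor dimers in PBS pH 7.4, 2% milk, 0.02% Triton X-100, 1 mM DTT, 0.2 mg/mL BSA and 0.4 mg/ml salmon testes DNA. Antibodies against each partner (one per run) detected binding, and scanned fluorescence was regression-normalized. Binding z-scores use random background probes as reference.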
# [2] = tested on: LXRa:RXRa (NR concentration 270 nM, RXRa partner concentration 90 nM)
# In short: as §1
# [3] = tested on: LXRa homodimer (NR concentration 270 nM)
# In short: as §1
# [4] = tested on: LXRb:RXRa (NR concentration 270 nM, RXRa partner concentration 90 nM)
# In short: as §1
# [5] = tested on: LXRb homodimer (NR concentration 270 nM)
# In short: as §1
# [6] = tested on: PPARg:RXRa (NR concentration 180 nM, RXRa partner concentration 90 nM)
# In short: as §1
# [7] = tested on: PPARg:RXRa 270nM:90nM, anti-RXR (NR concentration 270 nM, RXRa partner concentration 90 nM)
# In short: as §1
# [8] = tested on: PPARg:RXRa 30nM:10nM, anti-RXR (NR concentration 30 nM, RXRa partner concentration 10 nM)
# In short: as §1
# [9] = tested on: PPARg:RXRa 90nM:30nM, anti-RXR (NR concentration 90 nM, RXRa partner concentration 30 nM)
# In short: as §1
# [10] = tested on: PPARg:RXRa DBDmut IVT, anti-RXR (DBD mutation: RXRa K156A/R161A, NR concentration 270 nM, RXRa partner concentration 90 nM)
# In short: as §1
# [11] = tested on: PPARg:RXRa IVT, anti-PPARg (NR concentration 270 nM, RXRa partner concentration 90 nM)
# In short: as §1
# [12] = tested on: PPARg DBDmut:RXRa IVT, anti-PPARg (DBD mutation: PPARg1 K132A/R137A, NR concentration 270 nM, RXRa partner concentration 90 nM)
# In short: as §1
# [13] = tested on: PPARg DBDmut IVT, anti-PPARg (DBD mutation: PPARg1 K132A/R137A, NR concentration 270 nM)
# In short: as §1
# [14] = tested on: PPARg homodimer (NR concentration 180 nM)
# In short: as §1
# [15] = tested on: PXR:RXRa (NR concentration 270 nM, RXRa partner concentration 90 nM)
# In short: as §1
# [16] = tested on: PXR homodimer (NR concentration 270 nM)
# In short: as §1
# [17] = tested on: RARa:RXR (NR concentration 270 nM, RXRa partner concentration 90 nM)
# In short: as §1
# [18] = tested on: RARa homodimer (NR concentration 270 nM)
# In short: as §1
# [19] = tested on: RARb:RXRa (NR concentration 270 nM, RXRa partner concentration 90 nM)
# In short: as §1
Sequence,PBM binding z-score [1],PBM binding z-score [2],PBM binding z-score [3],PBM binding z-score [4],PBM binding z-score [5],PBM binding z-score [6],PBM binding z-score [7],PBM binding z-score [8],PBM binding z-score [9],PBM binding z-score [10],PBM binding z-score [11],PBM binding z-score [12],PBM binding z-score [13],PBM binding z-score [14],PBM binding z-score [15],PBM binding z-score [16],PBM binding z-score [17],PBM binding z-score [18],PBM binding z-score [19]
AGTCAAAGTTCAGGACGAGGTAATGTAAAGCACG,4.1,3.43,1.28,1.77,0.372,4.31,4.68,2.03,4.01,-0.319,1.45,-0.174,0.146,1.53,3.18,1.4,2.5,0.661,4.23
CCTACTGGGCGATTCAGAGGTCATTGATCATATG,2.02,3.68,6.2,3.09,-0.0527,0.564,1.87,0.13,0.99,1.07,1.23,-1.35,-0.572,1.38,4.37,1.7,4.25,0.31,2.53
TCTCGGAGGACACGAAAAGTCAGAGCTCGACATC,0.557,0.0964,-0.301,-0.0523,-0.795,0.122,1.13,2.15,1.59,1.7,0.139,-0.679,-0.502,0.0166,-0.0938,-0.142,0.141,-0.037,1.72
CAATCTAGGTCAAAGGTCAAAGTCGAGCCAACCA,8.46,7.47,6.51,7.41,3.28,14,11.2,12.9,13.1,8.91,9.32,3.79,6.44,3.41,6.92,1.82,8.3,1.8,5.89
CAAACTAGGTCACGAAAGGTCAAATTCGAATGAC,7.71,8.3,8.38,7.56,3.75,10.6,8.52,7.21,8.47,8.4,9.14,3.89,2.38,4.71,7.07,2.34,7.31,2.58,6
GGAACGAGCGCAAAGTTGATAGCATCTGTCGACG,-0.856,-0.827,-0.68,-1.1,-1.22,1.51,3.31,0.951,2.9,-0.42,-0.495,-0.634,-1.33,-1.01,-0.773,-0.719,-0.723,-0.818,-0.372
TGAATGAGGTTTAAGATCAGGGAACGTGGCGTCG,-0.267,-0.0856,-0.566,-0.625,-0.285,0.663,1.49,0.74,1.15,-0.249,0.242,0.0033,-0.732,-0.165,-0.2,-0.311,-0.216,-0.194,0.0151
AGCTCTAGGTAAAAGTTCAGTGAATCCCGAGGAT,0.542,0.948,0.969,0.702,-0.253,7.73,7.47,6.13,7.9,2.59,2.87,-0.0694,0.333,0.844,1.73,1.44,1.55,0.488,2.4
